This note sets out measurements from PubChem BioAssay (NCI).

Test [1] is described as follows: NCI Yeast Anticancer Drug Screen. Data for the rad50 strain (AID 155).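 Note: 0% = growth of vehicle-only cultures of the same strain.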 The conditions noted are these: S. cerevisiae rad50 strain growth inhibition, hits give high values. The method in brief:
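Readout: growth inhibition relative to vehicle-treated cultures. Compound exposure was carried out in a genetically defined yeast strain deficient in DNA damage repair.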

Test [2] can be described thus: NCI Yeast Anticancer Drug Screen. Data for the mec2-1 strain (AID 157). The conditions noted are these: S. cerevisiae mec2-1 strain, hits give high values. The method in brief:
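Test agents were screened against the mec2-1 yeast strain, with defined DNA repair or cell cycle alteration. Growth was scored as inhibition against vehicle-only controls.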

A short description of test [3]: NCI Yeast Anticancer Drug Screen. Data for the sgs1 mgt1 strain (AID 161).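 Note: 0% = growth of cultures given vehicle only.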 The conditions noted are these: S. cerevisiae sgs1 mgt1 strain, hits give high values. The method in brief:
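Genetically altered yeast, compound exposure, growth inhibition relative to vehicle.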

The nature of test [4]: NCI Yeast Anticancer Drug Screen. Data for the cln2 rad14 strain (AID 165).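 Note: 0% = growth equal to vehicle treated cultures.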 The conditions noted are these: S. cerevisiae cln2 rad14 strain, hits give high values. The gist of the method:
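Growth of compound-exposed yeast (cln2 rad14 genotype) measured and expressed as inhibition relative to vehicle.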

Test [5] is described as follows: NCI Yeast Anticancer Drug Screen. Data for the bub3 strain (AID 167). The conditions noted are these: S. cerevisiae bub3 mutant strain, hits give high values. The method in brief:
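Readout: yeast growth inhibition, expressed relative to vehicle-only wells. The test organism is a mutant strain from a panel with lesions in DNA repair or checkpoint genes.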

A short description of test [6]: NCI Yeast Anticancer Drug Screen. Data for the mlh1 rad18 strain (AID 175). The note with it: S. cerevisiae mlh1 rad18 strain growth inhibition, hits give high values. The gist of the method: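 In this whole-cell yeast screen, a strain with altered DNA damage repair is challenged with compound, and its growth is measured against matched vehicle-treated controls.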

The mark [7] stands for this setting: at 5.0 µM (retest, dose inferred, filed as 0.5).
[8] abbreviates: at 50.0 µM (retest, dose inferred, filed as 5.0).

Structures are written as SMILES. About 79,000 compounds went through this panel and 15% of them were active in at least one assay; those are over-represented in the sample as a whole. A number with no mark means an inactive call. Calls of active or inactive are those of the source. Cut-off read from the data, not from the text of the source: active = growth inhibition above about 70%; inactive = the rest.

Take `O=c1[nH]c2c([N+](=O)[O-])cc(Cl)cc2nc1/C=C(\O)c1ccc2ccccc2c1`: the growth inhibition in test [1] (setting [7]) was -4%; in test [1] (setting [8]), 95% (active); in test [1] (at 50.0 µM), 74.3% (active); in test [2] (setting [7]) it was 7%; in test [2] (setting [8]), 98% (active); in test [2] (at 50.0 µM), 72.9% (active). For the same compound, the growth inhibition in test [3] (setting [7]) was -8%; in test [3] (setting [8]), 95% (active); in test [3] (at 50.0 µM), 90.1% (active); in test [4] (setting [7]), 6%; in test [4] (setting [8]), 94% (active); in test [4] (at 50.0 µM) it was 49.1%. For the same compound, the growth inhibition in test [5] (setting [7]) is -9%; in test [5] (setting [8]) it was 97% (active); in test [5] (at 50.0 µM) it was 70% (active); in test [6] (setting [7]), 25%; in test [6] (setting [8]) it was 96% (active); in test [6] (at 50.0 µM), 71.5% (active).
Take `CC(=O)N(C)c1cc(NCc2ccccc2)ccc1OCc1ccccc1`: the growth inhibition is 1% in test [1] (setting [7]); 96% (active) in test [1] (setting [8]); 98.1% (active) in test [1] (at 50.0 µM); 12% in test [2] (setting [7]); 95% (active) in test [2] (setting [8]); 97.8% (active) in test [2] (at 50.0 µM). The growth inhibition in test [3] (setting [7]) is 2%; in test [3] (setting [8]), 96% (active); in test [3] (at 50.0 µM), 97.7% (active); in test [4] (setting [7]) it was -60%; in test [4] (setting [8]), 24%; in test [4] (at 50.0 µM) it was 79.8% (active). Besides, the growth inhibition in test [5] (setting [7]) is -7%; in test [5] (setting [8]), -65%; in test [5] (at 50.0 µM), 95.7% (active); in test [6] (setting [7]) it was -1%; in test [6] (setting [8]), 96% (active); in test [6] (at 50.0 µM), 98.3% (active).
Turning to `CCN(CC)c1ccc(/C=C2/C[N+](C)(C)C/C(=C/c3ccc(N(CC)CC)cc3)C2=O)cc1`, the growth inhibition in test [1] (setting [7]) is -17%; in test [1] (setting [8]) it was 95% (active); in test [1] (at 50.0 µM) it was 79.5% (active); in test [2] (setting [7]), -19%; in test [2] (setting [8]) it was 91% (active); in test [2] (at 50.0 µM), 78.5% (active). Besides, the growth inhibition was -13% in test [3] (setting [7]); 97% (active) in test [3] (setting [8]); 79.2% (active) in test [3] (at 50.0 µM); 4% in test [4] (setting [7]); 95% (active) in test [4] (setting [8]); 76.5% (active) in test [4] (at 50.0 µM). The growth inhibition in test [5] (setting [7]) is -20%; in test [5] (setting [8]) it was 80% (active); in test [5] (at 50.0 µM), 81.5% (active); in test [6] (setting [7]), -6%; in test [6] (setting [8]), 96% (active); in test [6] (at 50.0 µM), 82.2% (active).
`S=C(NCc1ccccc1)N/N=C/c1ccccn1`: the growth inhibition is -22% in test [1] (setting [7]); 65% in test [1] (setting [8]); 20.6% in test [1] (at 50.0 µM); 9% in test [2] (setting [7]); 57% in test [2] (setting [8]); 17.4% in test [2] (at 50.0 µM). Moreover, the growth inhibition in test [3] (setting [7]) is -9%; in test [3] (setting [8]), 60%; in test [3] (at 50.0 µM) it was 49.8%; in test [4] (setting [7]) it was 23%; in test [4] (setting [8]), 83% (active); in test [4] (at 50.0 µM), 62%. For the same compound, the growth inhibition in test [5] (setting [7]) is -22%; in test [5] (setting [8]) it was 72% (active); in test [5] (at 50.0 µM), 63.9%; in test [6] (setting [7]) it was 0%; in test [6] (setting [8]), 51%; in test [6] (at 50.0 µM) it was 42.7%.
As for `CS(=O)(=O)OCCN(CCOS(C)(=O)=O)c1ccc(C=Nc2cc(Cl)c(O)c(Cl)c2)c(Cl)c1`, the growth inhibition in test [1] (setting [7]) is -1%; in test [1] (setting [8]) it was 28%; in test [1] (at 50.0 µM), 46.6%; in test [2] (setting [7]), 42%; in test [2] (setting [8]) it was 4%; in test [2] (at 50.0 µM) it was -5%. Besides, the growth inhibition in test [3] (setting [7]) is -1%; in test [3] (setting [8]), 32%; in test [3] (at 50.0 µM), 38.5%; in test [4] (setting [7]) it was 0%; in test [4] (setting [8]), 3%; in test [4] (at 50.0 µM) it was -23.1%. Also, the growth inhibition in test [5] (setting [7]) is -1%; in test [5] (setting [8]) it was -1%; in test [5] (at 50.0 µM), 1.25%; in test [6] (setting [7]), 9%; in test [6] (setting [8]), 57%; in test [6] (at 50.0 µM), 86% (active).
In the case of `CCC[CH2][Sn]([CH2]CCC)([O]C(=O)C1CCC(=O)N1)[O]C(=O)C1CCC(=O)N1` (stereo not given), the growth inhibition was 93% (active) in test [1] (setting [7]); 93% (active) in test [1] (setting [8]); 90.3% (active) in test [1] (at 50.0 µM); 94% (active) in test [2] (setting [7]); 94% (active) in test [2] (setting [8]); 90.7% (active) in test [2] (at 50.0 µM). In addition, the growth inhibition in test [3] (setting [7]) was 91% (active); in test [3] (setting [8]), 91% (active); in test [3] (at 50.0 µM), 90% (active); in test [4] (setting [7]), 96% (active); in test [4] (setting [8]), 96% (active); in test [4] (at 50.0 µM), 91% (active). Moreover, the growth inhibition in test [5] (setting [7]) was 94% (active); in test [5] (setting [8]), 94% (active); in test [5] (at 50.0 µM), 90.9% (active); in test [6] (setting [7]), 95% (active); in test [6] (setting [8]) it was 95% (active); in test [6] (at 50.0 µM), 88.7% (active).
For `O=C(CSc1nccc(=O)[nH]1)c1ccccc1`, the growth inhibition is 2% in test [1] (setting [7]); 24% in test [1] (setting [8]); 89.4% (active) in test [1] (at 50.0 µM); 1% in test [2] (setting [7]); 38% in test [2] (setting [8]); 81.7% (active) in test [2] (at 50.0 µM). Besides, the growth inhibition in test [3] (setting [7]) is 5%; in test [3] (setting [8]), 7%; in test [3] (at 50.0 µM), 60.1%; in test [4] (setting [7]), -5%; in test [4] (setting [8]), 4%; in test [4] (at 50.0 µM), 32.4%. Further, the growth inhibition in test [5] (setting [7]) is -2%; in test [5] (setting [8]), 40%; in test [5] (at 50.0 µM) it was 86% (active); in test [6] (setting [7]), 4%; in test [6] (setting [8]) it was 52%; in test [6] (at 50.0 µM), 40.8%.
For the compound `CC12C=C3CC(OC(=O)c4ccccc4)CCC3(O1)c1ccccc12` (stereo not given), the growth inhibition in test [1] (setting [7]) is 2%; in test [1] (setting [8]), 69%; in test [1] (at 50.0 µM) it was 84.8% (active); in test [2] (setting [7]), -1%; in test [2] (setting [8]) it was 77% (active); in test [2] (at 50.0 µM), 91.5% (active). Further, the growth inhibition is 1% in test [3] (setting [7]); 80% (active) in test [3] (setting [8]); 90.1% (active) in test [3] (at 50.0 µM); 3% in test [4] (setting [7]); 2% in test [4] (setting [8]); 10.1% in test [4] (at 50.0 µM). Also, the growth inhibition in test [5] (setting [7]) is 4%; in test [5] (setting [8]), 76% (active); in test [5] (at 50.0 µM), 79.3% (active); in test [6] (setting [7]), 1%; in test [6] (setting [8]), 76% (active); in test [6] (at 50.0 µM) it was 76% (active).
Consider `O=C(Nc1c(Cl)cccc1Cl)OCc1ccc2c(c1)OCO2`, for which the growth inhibition is 46% in test [1] (setting [7]); 54% in test [1] (setting [8]); 35.8% in test [1] (at 50.0 µM); 33% in test [2] (setting [7]); 32% in test [2] (setting [8]); 48.6% in test [2] (at 50.0 µM). The growth inhibition in test [3] (setting [7]) was 44%; in test [3] (setting [8]), 53%; in test [3] (at 50.0 µM) it was 50%; in test [4] (setting [7]), 33%; in test [4] (setting [8]), 43%; in test [4] (at 50.0 µM), 14.3%. Also, the growth inhibition in test [5] (setting [7]) is 46%; in test [5] (setting [8]), 73% (active); in test [5] (at 50.0 µM) it was 43%; in test [6] (setting [7]) it was 41%; in test [6] (setting [8]), 42%; in test [6] (at 50.0 µM) it was 35.9%.
Consider `CC(COC(=O)C(c1ccccc1)C1C=CCCC1)CN1CCCC1` (stereo not given), for which the growth inhibition in test [1] (setting [7]) was -1%; in test [1] (setting [8]), 60%; in test [1] (at 50.0 µM), 70.4% (active); in test [2] (setting [7]), 18%; in test [2] (setting [8]), 51%; in test [2] (at 50.0 µM) it was 46.8%. Also, the growth inhibition in test [3] (setting [7]) was 21%; in test [3] (setting [8]), 61%; in test [3] (at 50.0 µM) it was 72.8% (active); in test [4] (setting [7]), 4%; in test [4] (setting [8]) it was 34%; in test [4] (at 50.0 µM), 86.5% (active). Also, the growth inhibition was 0% in test [5] (setting [7]); 36% in test [5] (setting [8]); 74.5% (active) in test [5] (at 50.0 µM); 35% in test [6] (setting [7]); 74% (active) in test [6] (setting [8]); 90.3% (active) in test [6] (at 50.0 µM).
